Tau fluor cs: counter-screen for tau fibril formation inhibitors. tau K18 P301L Alexa594 fluorescence, heparin fibrillization. Potency, µM (highest dose often 57.7 µM), for the others: top-dose activity change, negative = decrease. hit rate 0.93% among 280,000; note: nearly all actives have a fitted effect of over 55% in size
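Human K18 P301L tau (15 uM unlabeled plus 0.24 uM Alexa 594-labeled, final) in 100 mM sodium acetate pH 7 was mixed with compound and 20 uM heparin and incubated 6 hr at 37 C.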
Tau ThT inhib: tau fibrillization inhibition (ThT binding); P10636; recombinant tau K18 P301L, heparin-induced fibrillization, ThT fluorescence; Potency, µM (doses to about 57.4 µM), for the others: top-dose activity, negative = inhibition, hits mostly inhibitors; hit rate 2.1% among 270,000; note: nearly all actives have a fitted effect of over 55% in size
Target sequence (P10636 561-689 P618L limits assumed): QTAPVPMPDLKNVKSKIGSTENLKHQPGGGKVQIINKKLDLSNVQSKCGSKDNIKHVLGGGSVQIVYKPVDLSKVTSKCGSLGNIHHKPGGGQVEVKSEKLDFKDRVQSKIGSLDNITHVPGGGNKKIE
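Fibril formation assay: tau K18 P301L at 15 uM with trace Alexa 594 label, heparin inducer 20 uM, pH 7 sodium acetate buffer, 37 C for 6 hr; endpoint ThT signal.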
Tau FP inhib: inhibitors of human tau fibril formation; Potency, µM (top dose mostly 57.7 µM), for the others: at the top dose activity, negative = inhibition, hits mostly inhibitors; K18 P301L tau heparin fibrillization, Alexa594 FP, 6 h; hit rate 0.39% among 280,000; note: nearly all actives have a fitted effect of over 55% in size
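Quantitative HTS format: compounds meet 15 uM recombinant K18 P301L tau and Alexa 594-tau tracer in 100 mM sodium acetate pH 7; 20 uM heparin triggers fibrillization at 37 C over 6 hr; FP gives the signal.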
NPSR antag: blocks cAMP signaling of the human neuropeptide S receptor. Q6W5P4. CHO-NPSR cells, cAMP TR-FRET, antagonist mode. Potency, µM (highest dose often 38.3 µM), without a hit: at the top dose activity change, negative = inhibition, most hits filed as inhibitors. hit rate 1% among 220,000. AID 1461; note: nearly all actives have a fitted effect of over 50% in size
ALDH1A1 block: blocks purified human ALDH1A1 activity; P00352; Purified ALDH1A1, NADH fluorescence, propionaldehyde substrate; Potency, µM (highest dose often 75.3 µM), for the others: at the top dose activity, negative = inhibition, usual class: inhibitors; hit rate 7.3% among 220,000; active = well fitted inhibition curve with a large enough effect, not every such curve was filed as active; inconclusive = small, poorly fitted or top-dose-only effect, or another doubt; inactive = no such curve, though single readings can be large or run the other way;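 note: plate controls were no enzyme wells and a reference inhibitor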
Target sequence (P00352 whole entry, looked up): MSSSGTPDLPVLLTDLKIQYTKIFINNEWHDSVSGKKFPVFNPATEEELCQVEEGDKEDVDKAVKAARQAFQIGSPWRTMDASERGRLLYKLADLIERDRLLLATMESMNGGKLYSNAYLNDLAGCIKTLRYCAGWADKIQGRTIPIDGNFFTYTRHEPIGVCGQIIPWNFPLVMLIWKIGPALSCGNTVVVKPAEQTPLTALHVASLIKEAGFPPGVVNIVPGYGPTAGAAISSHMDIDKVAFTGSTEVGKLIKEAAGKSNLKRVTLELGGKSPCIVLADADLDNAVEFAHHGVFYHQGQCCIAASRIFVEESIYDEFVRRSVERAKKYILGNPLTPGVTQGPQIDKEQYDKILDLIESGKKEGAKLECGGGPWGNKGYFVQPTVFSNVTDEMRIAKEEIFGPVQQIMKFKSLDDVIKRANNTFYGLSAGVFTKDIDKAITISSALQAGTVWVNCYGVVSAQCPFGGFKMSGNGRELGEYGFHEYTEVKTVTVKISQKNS
HPGD inh: inhibitors of human 15-hydroxyprostaglandin dehydrogenase (HPGD) | Potency, µM, without a hit: top-dose activity change, negative = inhibition, most hits filed as inhibitors | AID 894 | purified HPGD, NADH fluorescence kinetic, PGE2 substrate | P15428 | hit rate 4.3% among 150,000; active = well fitted inhibition curve with a large enough effect, not every such curve was filed as active; inconclusive = small, poorly fitted or top-dose-only effect, or another doubt; inactive = no such curve, though single readings can be large or run the other way
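20 nM HPGD preincubated 15 min at room temperature with compound in 50 mM Tris-HCl pH 8, 0.01% Tween 20. Started with 1 mM NAD+ and 30 uM prostaglandin E2; NADH fluorescence (360/450 nm) read 5 times over 30-s intervals, last minus first.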
An asterisk follows results filed as active; u = inconclusive; x = not tested or not shown; [ ] = dose if it differs, or a comment. The list is not random: actives were taken first. Their share in the collection is about 9.5%. Unless noted, calls come from the whole dose curve; as a rule, active = well fitted curve in the direction sought with a large enough effect; inconclusive = small, poorly fitted or top-dose-only effect, or another doubt; inactive = no such curve, though single readings can be large; an effect the other way counts as inactive or inconclusive. Unless noted, % is set by controls: 0 for no effect and ±100 for the full control effect; potency is the fitted concentration of half-maximal effect.

SMILES | Tau fluor cs | Tau ThT inhib | Tau FP inhib | NPSR antag | ALDH1A1 block | HPGD inh
COC(=O)c1ccc(=O)n(CC(=O)c2ccc(Cl)cc2)c1 | 0% | -1% | 3% | 0% | 5% | x
COC(=O)C1=C(C)Nc2sc(C(N)=O)c(N)c2C1c1ccncc1 (centres undefined) | 4% | 8% | 0% | 6% | u | u
NC(=S)N/N=C/c1ccccc1OCCSc1ccc(Cl)cc1 | -1% | 2% | 1% | -59% | -6% | 35µM*
COc1cc(C(=O)N(c2ccc(C)c(C)c2)C2C=CS(=O)(=O)C2)cc(OC)c1OC (centres undefined) | 4% | 4% | 2% | 5% | -2% | x
CCOc1ccccc1C(=O)N[C@H](C(=O)Nc1cc(S(=O)(=O)N(C)C)ccc1OC)C(C)C | -9% | 1% | -1% | -14% | 10µM* | x
COCCNC(=O)c1ccc2c(c1)NC(=O)CS2 | -14% | -4% | -3% | -2%[46.1 µM] | 8% | 35µM*
CCOc1ccccc1NC(=O)NC(CC)c1c(-n2cccc2)sc2c1CCN(C)C2 (centres undefined) | -15% | -17% | 0% | x | x | x
Cc1[nH]c(=O)[nH]c(=O)c1NS(=O)(=O)c1ccccc1 | -4% | -7% | 1% | 10% | 10% | 0%
CN1C(=O)CS/C1=N\NC(=O)COc1cccc2cccnc12 | 12%[2.34 µM] | 10µM* | -7% | -5% | -3% | x
CCc1ccc(N(CC)C(=O)Cn2cnc3sc(C)c(S(=O)(=O)N4CCN(c5ncccn5)CC4)c3c2=O)cc1 | -11% | 4% | 0% | x | x | x
COc1cc(OC)c2c(C)c(CC(=O)N3CCCCC3)c(=O)oc2c1 | -12% | -8% | -9% | x | x | x
COc1cc(/C=C/C(=O)c2cccs2)cc(OC)c1OC | -6% | u | 1% | x | 10µM* | 28µM*
O=C(CSc1nnc(-c2ccc(Cl)cc2)n1Cc1ccco1)Nc1ccc2c(c1)OCCO2 | u | u | 13% | -25%[46.1 µM] | 5µM* | 25µM*
O=C(OCCN1CCN(c2ncc(C(F)(F)F)cc2Cl)CC1)c1ccc(Cl)cc1 | -13% | -21% | -7% | 17%[46.1 µM] | -7% | -15%
COc1ccc(C(=O)Nc2ccc(OCC(F)(F)C(F)F)c(C(F)(F)F)c2)cc1OC | u | 1% | 22µM* | -2%[46.1 µM] | 3% | -20%
CC1CCCN(c2nc3c(c(=O)[nH]c(=O)n3C)n2CCSc2nc3ccccc3o2)C1 (centres undefined) | -10% | -8% | -3% | -9%[46.1 µM] | 5% | -10%
COc1ccc2c(c1)c(/C=N/Nc1nc3ccccc3[nH]1)c(C)n2C | 28µM*[quencher] | 22µM* | u | u | 3% | x
Cc1ccc(S(=O)(=O)c2c(C)cc(C)nc2Cl)c(C)c1 | -10% | -9% | -4% | -10%[46.1 µM] | 8% | -22%
CCC(=O)NC(=S)NNC(=O)c1ccc([N+](=O)[O-])cc1 | -6% | -12% | -12% | -6%[46.1 µM] | 20µM* | -27%
Cc1c(NC(=S)Nc2ccccc2C(F)(F)F)cccc1[N+](=O)[O-] | -2% | -4% | 5% | 7%[46.1 µM] | 22µM* | x
Cc1ccc(C(c2sc3nc(-c4ccco4)nn3c2O)N2CCN(c3ccc(F)cc3)CC2)cc1 (centres undefined) | -18% | -13% | -7% | x | x | x
Cc1c(O)ccc2c1OCO2 | -19%[11.6 µM] | -16%[11.5 µM] | 5%[11.6 µM] | x | -2%[13.5 µM] | x
O=C(CCc1ccc(S(=O)(=O)NCCc2ccccc2)cc1)NCc1ccco1 | -10% | -10% | 0% | -9%[46.1 µM] | 5µM* | -12%
CCN1CCc2nc3sc(C(=O)c4ccccc4)c(N)c3cc2C1 | 16µM*[quencher] | 8.9µM* | -12% | x | x | x
CN(C)c1ccc(CC2C(=O)Nc3ccccc32)cc1 (centres undefined) | u | 32µM* | u | -3% | x | x
SMILES | Tau fluor cs | Tau ThT inhib | Tau FP inhib | NPSR antag | ALDH1A1 block | HPGD inh
Cc1nnc(NC(=O)c2sc3nc(-c4cccs4)cc(C(F)(F)F)c3c2N)s1 | -15% | 13µM* | 2% | -7%[46.1 µM] | -3% | -13%
O=C(c1ccccc1)c1ncc(C(F)(F)F)cc1Cl | -6% | -6% | -5% | 18%[46.1 µM] | -6% | 32µM*
COc1cc(OC)c(NC(=O)N2CCc3c(sc4c3CCCC4)C2c2ccccc2)cc1Cl (centres undefined) | -10% | 2% | 14% | x | x | x
COC(=O)c1ccccc1 | x | x | x | x | 8% | -5%
CN1CCN(CC(=O)Nc2ccc(Oc3ccccc3)cc2)CC1 | 0% | -2% | -9% | 26%[46.1 µM] | -8% | -16%
CCN1CCCC1Cn1c(-c2ccccc2)nc2c(NCCOC)nc(C)nc21 (centres undefined) | 4% | 9% | 1% | x | u | u
CCOC(=O)C1CCCN(C(=O)c2ccc(OCC)cc2)C1 (centres undefined) | -2% | -5% | 3% | -8%[46.1 µM] | -12% | 14µM*
O=S(=O)(Nc1ccc2ccccc2n1)c1ccc2c(c1)CCO2 | -14% | -14% | 0% | -13% | -5% | x
CCOc1ccc(CNCc2c(C(=O)O)c(C)n(Cc3ccc(F)cc3Cl)c2C)cc1 | 0% | 0% | 4% | x | x | x
COC(=O)CCC(NC(=O)OCc1ccccc1)C(=O)NC(CC(C)C)C(=O)OC (centres undefined) | 0% | 4% | 3% | -19%[46.1 µM] | 4% | -7%
Cc1ccc(-c2nc(CN(Cc3c(C)nn(C)c3C)C(C)C)c(C)o2)o1 | -1% | -6% | 7% | -15% | u | x
CC(=O)OCC(=O)[C@@]12OC(C)(C)OC1CC1C3CC(F)C4=CC(=O)C=C[C@@]4(C)[C@@]3(F)C(O)C[C@]12C (some centres undefined) | -8% | 0% | -6% | x | 0% | 0%
Cc1ccc(S(=O)(=O)NCCC(=O)NCc2ccc3c(c2)OCO3)cc1C | -15% | -18% | -3% | -5%[46.1 µM] | 7.9µM* | -3%
COC(=O)c1cn(C)c2ccc(S(=O)(=O)N3CCCC3)cc2c1=O | -7% | -15% | -2% | -7%[46.1 µM] | u | 8.9µM*
O=C(c1ccc2c(c1)N(Cc1cccc(Cl)c1)C(=O)c1ccccc1S2(=O)=O)N1CCN(Cc2ccccc2)CC1 | -6% | 13% | -6% | x | x | x
COCCn1c(=O)c(-c2cc(F)cc(F)c2)nc2cnc(OCc3ccccc3)nc21 | x | x | x | x | u | -11%
COCCNC(=O)c1ccc(-n2c(=O)c(=O)[nH]c3ccccc32)cc1 | x | x | x | x | -1% | -21%
N#CCCN(C(=O)c1ccco1)c1ccccc1 | 2% | -4% | 7% | 0%[46.1 µM] | -11% | x
CCOc1ccccc1-n1nnnc1SCC(=O)Nc1cc2oc3ccccc3c2cc1OC | -28% | -1% | u | -12%[46.1 µM] | -5% | -8%
COc1ccccc1NC(=S)NNC(=S)Nc1ccc(OC(F)F)cc1 | u | u | 15% | -10% | 7.1µM* | -19%
CCOC(=O)C(C)/C(C)=N/NC(N)=S (centres undefined) | -2% | -7% | -8% | 8% | u | u

Compound activity from PubChem BioAssay.
